# Sampled rows, rich in hits. Any-hit rate of the full collection: about 3.6%.
# WT yeast gro inh = growth inhibition of WT yeast, mitochondrial fusion screen. actives 2.1% (n = 190,000). AID 1362. mitochondrial fusion phenotypic screen, WT strain. inhibition, % at 10 µM; in the data active = inhibition above about 58%; tested in S. cerevisiae
# bCat KO growth = beta-catenin-lacking colon tumor cell growth suppression. HCT116 beta-catenin knockout viability, CellTiter-Glo, 60 h; stronger effect = lower value. viability, % at 10 µM. actives 1.5% (n = 140,000). AID 818;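 active = viability at or under a set limit, the compound median less 4 SD, cut at about 6% in these data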
# HCT116 PTEN-null = growth suppressors of cells with PTEN tumor suppressor deletion; HCT116 PTEN-null viability, CellTiter-Glo, 60 h; stronger effect = lower value; viability, % at 10 µM; actives 1.2% (n = 140,000); AID 827;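 active = viability at or below a set limit, 4 SD under the median of all tested compounds, cut at about 3.7% in these data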;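 also: PTEN knockout HCT116 line with beta catenin targeted HCT116 as companion control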
# hDAT+cocaine = human DAT dopamine uptake with cocaine, either direction | B-score at 10 µM | LLC-PK1 hDAT cells, [14C]-dopamine uptake with cocaine IC80; actives deviate in either direction | AID 449768 | Q01959 | actives 1.3% (n = 110,000);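 active = Z score or B-score, a plate-position-corrected score, falls beyond the plate's 99.7% confidence bounds, in either direction; inactive = both scores lie inside the 99.7% bounds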
# Target sequence (Q01959 whole entry, looked up): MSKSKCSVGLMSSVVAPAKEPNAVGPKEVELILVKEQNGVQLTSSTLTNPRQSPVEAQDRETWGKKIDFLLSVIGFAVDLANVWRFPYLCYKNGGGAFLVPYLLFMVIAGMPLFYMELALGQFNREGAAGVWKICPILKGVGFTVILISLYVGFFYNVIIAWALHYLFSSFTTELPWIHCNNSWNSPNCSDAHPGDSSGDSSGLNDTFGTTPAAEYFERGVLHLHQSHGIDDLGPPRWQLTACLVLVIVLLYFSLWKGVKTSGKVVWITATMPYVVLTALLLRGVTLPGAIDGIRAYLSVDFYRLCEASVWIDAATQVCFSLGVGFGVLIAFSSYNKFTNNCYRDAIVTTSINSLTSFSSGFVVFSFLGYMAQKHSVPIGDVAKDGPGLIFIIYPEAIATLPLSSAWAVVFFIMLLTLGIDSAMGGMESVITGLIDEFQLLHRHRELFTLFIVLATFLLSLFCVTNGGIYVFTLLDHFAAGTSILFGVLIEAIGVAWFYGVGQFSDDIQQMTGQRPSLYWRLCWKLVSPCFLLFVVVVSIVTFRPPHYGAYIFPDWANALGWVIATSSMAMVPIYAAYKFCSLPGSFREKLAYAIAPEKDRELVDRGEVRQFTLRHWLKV
# Hits are given with their value; . = inactive; / = not tested or not shown.
SMILES,WT yeast gro inh,bCat KO growth,HCT116 PTEN-null,hDAT+cocaine
COc1ccccc1-c1cc(C(F)(F)F)nc(S(=O)(=O)CCCC(=O)Nc2cc(C)on2)n1,.,4.0,2.0,.
CC(C)C(C)(C#N)NC(=O)CSc1nc2scc(-c3ccc(F)cc3)c2c(=O)n1Cc1ccccc1 (centres undefined),.,.,.,/
CC1(C)Cc2nc3sc4c(=O)n(CC(=O)NCc5ccccc5)cnc4c3cc2CO1,.,.,.,-2.89
CCCCSc1nnc(-c2ccc(C)cc2)c2ccccc12,78,.,.,/
CCOc1ccccc1CN1CCN(Cc2csc(C(C)=O)c2)CC1CCO (centres undefined),.,/,/,/
CC1=Nn2c(nnc2-c2n[nH]c3c2CCC3)SC1,.,.,.,-8
O=C(O)c1cccc(NC2=C(Cl)C(=O)c3ccccc3C2=O)c1,.,/,/,/
Cc1ccc(C)c(/C=N/n2cc(-c3ccccc3)[nH]c2=S)c1,71,/,/,/
COc1ccc(CCNC(=O)C/C(C)=N/NC(=O)C23CC4CC(CC(C4)C2)C3)cc1OC,.,.,.,/
O=S(=O)(CCSc1nc2ccccc2s1)c1nc2ccccc2s1,.,3.9,3.3,.
O=C(CNCC1CCCO1)Nc1ccccc1N1CCCCCC1 (centres undefined),.,.,.,.
Cc1ccc(Oc2nnc(-c3ccc(C)cc3)c3ccccc23)cc1,.,.,.,/
C=CCn1c(SCC(=O)Nc2cccnc2Cl)nnc1-c1ccc(C(C)(C)C)cc1,.,.,.,/
CSc1cccc(NC(=O)C2(S(=O)(=O)c3ccc(C)cc3)CC2)c1,.,/,/,/
COC(=O)c1ccc(-c2sc3nc(N4CCOCC4)c4c(c3c2N)CCCC4)o1,62.1,.,.,.
Sc1oc(-c2ccccc2)cc1C=Nc1ccccc1,.,.,.,.
CCc1ccc(OS(=O)(=O)c2cn(C)c(=O)n(C)c2=O)cc1,.,/,/,/
CC(C)(C)CC(=O)Nc1nnc(C(F)(F)F)s1,.,.,.,2.8
O=C(NC(Cc1c[nH]c2ccccc12)C(=O)O)c1ccco1 (centres undefined),.,.,.,-9.5
CCCn1c2c(c(O)c(C(=O)Nc3nccs3)c1=O)CCCC2,75.8,.,.,.
O=C(c1ccc(Cl)cc1)N1CCC(O)(CSc2ccc(Cl)cc2)CC1,61,.,.,.
COc1ccc(C2CC(c3ccccc3)=NN2C(=O)c2cccs2)cc1 (centres undefined),78,.,.,.
CN1C(=O)/C(=C\c2ccncc2)SC1=Nc1ccccc1,.,.,.,/
CCCCCCn1c(CN2CCCCC2C)nc2c1c(=O)n(C)c(=O)n2C (centres undefined),.,6.0,.,.
Cc1ccc(NS(=O)(=O)c2ccc(C)c(NC(=O)COc3ccccc3)c2)c(C)c1,58,.,.,/
SMILES,WT yeast gro inh,bCat KO growth,HCT116 PTEN-null,hDAT+cocaine
Cc1ccccc1NC(=O)Cn1nc(C(F)(F)F)cc1C1CC1,.,.,.,.
CCC(C)(C)c1ccc(Oc2ccc(N)cc2)cc1,89,/,/,/
CC1=NOC(=O)/C1=C\c1ccc(-c2ccccc2Br)o1,72.4,/,/,/
O=[N+]([O-])c1ccc(O)c(N=Cc2sc3ccccc3c2O)c1,.,1.9,3.7,/
CC(=O)O[C@@H]1C[C@H]2C(C)(C)C(=O)C=C[C@]2(C)[C@H]2CC[C@@]3(C)[C@H](c4ccoc4)OC(=O)[C@H]4O[C@]43[C@@]21C,.,3.9,.,.
Cc1ccc(NC(=O)/C(Cl)=C/c2ccccc2)cc1C,.,.,.,/
COc1cc(C=C(c2nc3ccccc3s2)c2nc3ccccc3s2)cc(OC)c1O,74,.,.,/
N#C/C(=C\c1cccc(NC(=O)c2ccccc2Cl)c1)C(=O)NCCc1ccccc1,84,1.2,1.5,/
CCCC[C@@H]1CCCO[C@@](C(=O)NCc2ccccn2)(C(F)(F)F)C1,/,/,/,3.1
Cc1ccc(-n2cc(CN(C)Cc3nccn3C)c(-c3ccc(F)cc3)n2)cc1,76,/,/,/
Cc1c(-c2cccs2)[n+](=O)c2c(n1[O-])CCCCC2,58,.,.,.
Cc1cccc2cc(CN(CC3CCCO3)C(=O)NC3CCCCC3)c(=O)[nH]c12 (centres undefined),.,.,.,.
CCCCOC(=O)Nc1ccccc1C(=O)N1CCCC1,.,.,.,/
CCCC(=O)OCCNc1cc(SCc2ccco2)c2nonc2c1[N+](=O)[O-],.,2.7,.,/
COc1ccccc1-c1cc(C(F)(F)F)nc(N2CCCCC2)n1,74,.,.,.
COc1ccccc1N1CCN(CCCOc2ccc(F)cc2)CC1,.,.,.,.
Cc1ccc(NC2=C(NC(=O)c3ccccc3)C(=O)c3ccccc3C2=O)cc1Cl,68,5.7,.,/
Cn1c(=O)[nH]c(=O)c2c1nc(N1CCC(Cc3ccccc3)CC1)n2Cc1ccccc1,.,.,.,.
COc1cc(OC)cc(C(=O)NC2CCN(CC(=O)Nc3cccc4ccccc34)CC2)c1,.,.,.,3.52
CC(C)N(Cc1nc(-c2ccccc2)no1)C(=O)CCCN1C(=O)c2ccccc2C1=O,.,.,.,2.4
O=[N+]([O-])c1cc(S(=O)(=O)C(F)(F)F)ccc1Sc1nc2ccccc2s1,.,1.6,1.5,.
COc1cc(C(=O)N2CCN(c3ccccc3)CC2)c([N+](=O)[O-])cc1OC,.,/,/,/
COc1ccccc1-c1c(-c2ccc(OCC(=O)NN)cc2O)n[nH]c1C(F)(F)F,.,.,.,/
CCc1ccc(OCC(=O)O/N=C(\N)Cc2ccc([N+](=O)[O-])cc2)cc1,.,.,.,/
COc1ccc(CN2C(=O)/C(=C/c3ccc(-c4ccc(Cl)c(C(=O)O)c4)o3)SC2=S)cc1,.,/,/,/
SMILES,WT yeast gro inh,bCat KO growth,HCT116 PTEN-null,hDAT+cocaine
CCc1cc(=O)oc2cc3occ(-c4ccc(OC)c(F)c4)c3cc12,.,4.2,2.7,/
COC(=O)c1ccc(NC(=O)COc2ccc(S(=O)(=O)NC(C)(C)C)cc2)cc1,.,/,/,/
Cc1cc(C)n(C(=O)/C(C#N)=N\Nc2ccccc2[N+](=O)[O-])n1,.,/,/,/
O=C(NCC1CCCN(Cc2ccc3nonc3c2)C1)c1cccc(C(F)(F)F)c1 (centres undefined),.,/,/,/
CSc1ccc(OC2CCCCC2NS(=O)(=O)c2ccc(Cl)cc2)cc1 (centres undefined),73.9,.,.,/
CCCn1c2c(c(O)c(C(=O)Nc3nc(C)cs3)c1=O)CCCC2,.,.,.,.
O=C(Nc1nnc(C2=COCCO2)o1)c1ccc(Cc2ccccc2)cc1,67.8,/,/,/
Cc1nc(-c2cccc(NS(=O)(=O)c3ccc4ccccc4c3)c2)cs1,60.1,.,.,.
O=C(C1=NN(c2ccccc2)C2C(=O)N(c3ccccc3Cl)C(=O)C12)c1ccccc1 (centres undefined),.,.,.,/
Cc1ccccc1CSc1nc2n(n1)C(c1cccs1)C1=C(CCCC1=O)N2 (centres undefined),.,.,.,.
Cc1cc(C)n(C(C[N+](=O)[O-])c2ccc(Cl)cc2)n1 (centres undefined),.,.,.,.
